# Results as given in PubChem BioAssay (NCATS).
# Results filed as inconclusive are left out. Activity calls are given as the source filed them. Calls come from the whole dose curve; as a rule, active = well fitted cell-killing curve with a large enough effect; inconclusive = small, poorly fitted or top-dose-only effect, or effect the other way; inactive = no such curve, though single readings can be large or run the other way.
# Test: Viability qHTS for spleen associated tyrosine kinase inhibitor (SYKi) naive MV4-11 cells (AID 1963823); note: nearly all actives have a fitted effect of over 40% in size
# Conditions: MV4-11 AML viability, CellTiter-Glo luminescence, 72 h; series mostly up to 45 µM; viability (% of control): at the top concentration
# Procedure, shortened: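 CellTiter-Glo luminescence, 10 min room-temperature incubation, gave viability. Cells: naive MV4-11 (500/well), treated 72 hr at 37 C, 5% CO2.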
# Potency is the fitted concentration of half-maximal effect.
Compound,viability (% of control),Potency
C=C1C[C@@]23CC[C@@H]4[C@](C)(C(=O)O)CCC[C@@]4(C)C2=CC[C@H]1C3,87.2% (inactive),–
COc1ccc(O[C@@H]2O[C@H](CO)[C@@H](O)[C@H](O)[C@H]2O)cc1OC,76.7% (inactive),–
COc1cc(C2Oc3c(OC)cc(CCCO[C@@H]4O[C@H](CO)[C@@H](O)[C@H](O)[C@H]4O)cc3C2CO)ccc1O (stereo not given in full),58.1% [at 17.3 µM] (inactive),–
CC1=CC(=O)C2C(C)(C)CCC[C@]2(C)[C@H]1CO (stereo not given in full),67.5% (inactive),–
C[C@@H]1O[C@@H](O[C@H]2[C@H](O)[C@@H](O[C@@H]3O[C@H](CO)[C@@H](O)[C@H](O[C@@H]4O[C@H](CO)[C@@H](O)[C@H](O)[C@H]4O)[C@H]3O)[C@H](O[C@H]3CC[C@@]4(C)C(=CC[C@@H]5C4CC[C@@]4(C)C5C[C@@H]5OC6(CC[C@@](C)(CO[C@@H]7O[C@H](CO)[C@@H](O)[C@H](O)[C@H]7O)O6)[C@@H](C)[C@@H]54)C3)O[C@@H]2CO)[C@H](O)[C@H](O)[C@H]1OC1OC(CO)C(O)C(O)C1O (stereo not given in full),77.4% [at 9.25 µM] (inactive),–
CC1(C)CC[C@]2(C(=O)OC3OC(CO)C(O)C(O)C3O)CC[C@]3(C)C(=CCC4[C@@]5(C)CC[C@H](OC6OC(C(=O)O)C(O)C(O)C6O)C(CO)(CO)C5CC[C@]43C)[C@@H]2C1 (stereo not given in full),–,693 nM (active)
C[C@@H]1O[C@@H](O[C@@H]2[C@@H](O)[C@H](O[C@@H]3[C@@H](O)[C@@H](O)[C@H](O[C@H]4[C@H](OC(=O)[C@]56CCC(C)(C)C[C@H]5C5=CCC7[C@@]8(C)C[C@H](O)[C@H](O[C@@H]9O[C@H](C(=O)O)[C@@H](O)[C@H](O)[C@H]9O)[C@@](C)(CO)C8[C@H](O)C[C@@]7(C)[C@]5(C)CC6)OC[C@H](O)[C@@H]4O)O[C@H]3C)OC[C@H]2O)[C@H](O)[C@H](O)[C@H]1O (stereo not given in full),78.4% [at 9.25 µM] (inactive),–
C=C1CC2[C@@]3(C)C=CC(=O)C(C)(C)C3=C(O)C(=O)[C@@]2(C)C2(C(=O)OC)C(=O)C(C)OC(=O)[C@@]12C (stereo not given in full),–,10000 nM (active)
N#CCc1ccc(O)cc1O[C@@H]1O[C@H](CO)[C@@H](O)[C@H](O)[C@H]1O,78% (inactive),–
O=C(Nc1cc(-c2ccccc2)nn1-c1ccccc1)c1ccc([N+](=O)[O-])cc1,76% (inactive),–
CC(C)(C)Nc1nc2cc(Cl)c(Cl)cc2nc1S(C)(=O)=O,–,731 nM (active)
C[C@@H]1O[C@@H](O[C@H]2[C@H](O[C@H]3[C@H](O)[C@@H](C(=O)O)O[C@@H](O[C@H]4CC[C@@]5(C)C(CC[C@]6(C)C5CC[C@]57OC[C@@]8(CCC(C)(C)CC85)[C@H](O)C[C@]76C)C4(C)C)[C@@H]3O[C@@H]3O[C@H](CO)[C@@H](O[C@@H]4OC[C@@H](O)[C@H](O)[C@H]4O)[C@H](O)[C@H]3O)O[C@H](CO)[C@H](O)[C@@H]2O)[C@H](O)[C@H](O)[C@H]1O (stereo not given in full),77.6% [at 9.25 µM] (inactive),–
CC1(C(=O)O)CCCC2(C)C3CCC4CC3(CCC12)CC4C(=O)O (stereo not given),88.7% (inactive),–
CC(C)OC(=O)OCOP(=O)(COC(C)Cn1cnc2c(N)ncnc21)OCOC(=O)OC(C)C (stereo not given),–,2310 nM (active)
C[C@@H]1O[C@@H](O[C@H]2[C@H](OC(=O)[C@]34CCC(C)(C)C[C@H]3C3=CCC5[C@@]6(C)C[C@H](O)[C@H](O[C@@H]7O[C@H](CO)[C@@H](O)[C@H](O)[C@H]7O)[C@@](C)(CO)C6[C@H](O)C[C@@]5(C)[C@]3(C)C[C@H]4O)OC[C@H](O)[C@@H]2O)[C@H](O)[C@H](O)[C@H]1O[C@@H]1OC[C@@H](O)[C@H](O[C@H]2OC[C@](O)(CO)[C@H]2O)[C@H]1O (stereo not given in full),84.5% [at 9.25 µM] (inactive),–
Cc1cc(C)nc(NS(=O)(=O)c2ccc(NC(=S)NC(=O)COc3ccc(Br)cc3Cl)cc2)n1,83.1% (inactive),–
CN(CCO)C1CCN(c2ccc(Nc3ncc4c5ccnc(F)c5n(C5CCCC5)c4n3)nc2)CC1,–,35.5 nM (active)
CC1CCC2(C(=O)OC3OC(CO)C(O)C(O)C3O)CCC3(C)C(=CCC4C5(C)CC(O)C(O)C(C)(C(=O)O)C5CCC43C)C2C1(C)O (stereo not given),78.1% [at 17.3 µM] (inactive),–
COc1cc2ncc(-c3ccccc3)nc2cc1OC,–,3660 nM (active)
C=C1C2(C)CC3C4(C)OC(C5OC56C4=CC(=O)OC6(C)C)C3(C)C13C(=O)OC(C)C3(O)C2=O (stereo not given),77.1% [at 17.3 µM] (inactive),–
C=C1C[C@]23C[C@H]1CC[C@H]2[C@@]1(C)CCC[C@@]2(C)C(=O)O[C@@H]([C@@H]3O)[C@@H]12,62.6% (inactive),–
CC1=C2C(=O)C=C(CO)[C@@H]2[C@H]2OC(=O)[C@H](C)[C@@H]2[C@@H](O)C1,71.1% (inactive),–
CC1(O)CC(O)C2C(C(=O)O)=COC(OC3OC(CO)C(O)C(O)C3OC(=O)/C=C/c3ccc(O)cc3)C21 (stereo not given),81.9% [at 17.3 µM] (inactive),–
C=C(C(=O)O)C1CCC2(C)CCC(O)C(=C)C2C1 (stereo not given),77% (inactive),–
C=C1C(=O)O[C@@H]2/C=C(\C)CC/C=C(\C)CC[C@@H]12,–,7310 nM (active)
